The target in the assay is T1, CRBN, Q96SW2.
T1 chain: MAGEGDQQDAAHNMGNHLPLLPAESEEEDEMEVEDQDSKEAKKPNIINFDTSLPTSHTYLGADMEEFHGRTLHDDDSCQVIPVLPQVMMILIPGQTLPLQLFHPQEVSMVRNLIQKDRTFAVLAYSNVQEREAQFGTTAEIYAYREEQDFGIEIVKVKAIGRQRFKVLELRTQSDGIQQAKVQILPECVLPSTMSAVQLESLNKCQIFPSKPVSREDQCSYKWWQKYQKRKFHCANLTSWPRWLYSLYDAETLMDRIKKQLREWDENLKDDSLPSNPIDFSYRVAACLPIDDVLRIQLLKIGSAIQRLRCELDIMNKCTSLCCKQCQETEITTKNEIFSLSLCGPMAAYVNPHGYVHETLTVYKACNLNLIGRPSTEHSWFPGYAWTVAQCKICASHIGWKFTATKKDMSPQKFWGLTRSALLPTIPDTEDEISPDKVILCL
Put plainly: log2 fold change of degron read counts, EGFP-low vs EGFP+ sorted cells (limma voom), compound-induced degradation; higher = more compound-induced degradation of the degron-EGFP fusion; degrons are variants of IKZF1/3 zinc finger 2; compound dose not given here. Particulars: Jurkat, 18 h.

The mark [1] stands for this setting: compound: compound 19 (5-tert-butyl-thalidomide).
Setting [2] is: compound: compound 22 (5-morpholino-thalidomide).
Where [3] appears, read: compound: compound 33 (diphenyl IMiD analogue).

Over roughly 8,300 sequences, “log2 fold change of degron read counts, EGFP-low vs EGFP+ sorted cells (limma voom), compound-induced degradation” has its median near -1.1; the highest 2% begin near 3.2. What follows is part of a selection rich in the highest values, with near analogues and random picks from the rest.
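Also: pooled lentiviral library of zinc finger degron-EGFP fusions in mCherry-positive Jurkat cells, FACS-sorted after compound exposure, with degron abundance counted by next-generation sequencing.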

B1: 46F_47C_49E_50Q_52G_53A_54M_55F_67L_, Q9UKT9 (peptide)
chain: FCCEQCGAMFTQKGNLLRHIKL
Turning to B1, the “log2 fold change of degron read counts” value by setting is: under setting [1], -1.3; under setting [2], -2.03; under setting [3], -0.276; (compound: thalidomide) -1.41.

B2: 46F_47H_49N_50V_52G_53A_54R_55F_67L_, Q9UKT9 (peptide)
chain: FHCNVCGARFTQKGNLLRHIKL
In the case of B2, the “log2 fold change of degron read counts” value is, setting by setting: under setting [1], 0.139; under setting [2], -0.199; under setting [3], -0.986; (compound: thalidomide) -1.05.

B3: 46L_47N_49P_50I_52G_53F_54L_55C_67L_, Q9UKT9 (peptide)
chain: LNCPICGFLCTQKGNLLRHIKL
B3: the “log2 fold change of degron read counts” value is -0.106 under setting [1], 0.152 under setting [2], 0.208 under setting [3] and 0.391 (compound: thalidomide).

B4: 46F_47Q_49S_50V_52G_53H_54D_55F_67L_, Q9UKT9 (peptide)
chain: FQCSVCGHDFTQKGNLLRHIKL
Regarding B4, the “log2 fold change of degron read counts” value was -3.43 under setting [1], -3.8 under setting [2], -3.18 under setting [3] and -3.17 (compound: thalidomide).

B5: 46F_47I_49N_50Q_52G_53H_54F_55F_67L_, Q9UKT9 (peptide)
chain: FICNQCGHFFTQKGNLLRHIKL
For the sequence B5, the “log2 fold change of degron read counts” value is -2.52 under setting [1], -2.59 under setting [2], -2.06 under setting [3] and -2.52 (compound: thalidomide).

B6: 46F_47K_49E_50I_52G_53H_54F_55F_67L_, Q9UKT9 (peptide)
chain: FKCEICGHFFTQKGNLLRHIKL
With B6, the “log2 fold change of degron read counts” value is, setting by setting: under setting [1], -2.55; under setting [2], -2.68; under setting [3], -2.97; (compound: thalidomide) -2.85.

B7: 46F_47Q_49N_50V_52G_53A_54C_55F_67L_, Q9UKT9 (peptide)
chain: FQCNVCGACFTQKGNLLRHIKL
With B7, the “log2 fold change of degron read counts” value runs as follows: under setting [1], -1.23; under setting [2], 0.797; under setting [3], 0.868; (compound: thalidomide) 3.21.

B8: 46L_47F_49P_50I_52G_53F_54K_55C_67L_, Q9UKT9 (peptide)
chain: LFCPICGFKCTQKGNLLRHIKL
As to B8, the “log2 fold change of degron read counts” value under setting [1] was 2.81, the “log2 fold change of degron read counts” value under setting [2] came to 2.98, the “log2 fold change of degron read counts” value under setting [3] stood at 1.2 and the “log2 fold change of degron read counts” value (compound: thalidomide) was found to be 1.42.

B9: 46L_47G_49P_50I_52G_53F_54K_55C_67L_, Q9UKT9 (peptide)
chain: LGCPICGFKCTQKGNLLRHIKL
Consider B9, for which the “log2 fold change of degron read counts” value is, setting by setting: under setting [1], 3.67; under setting [2], 1.98; under setting [3], -0.000486; (compound: thalidomide) 1.27.

B10: 46L_47S_49P_50I_52G_53F_54K_55C_67L_, Q9UKT9 (peptide)
chain: LSCPICGFKCTQKGNLLRHIKL
In the case of B10, the “log2 fold change of degron read counts” value under setting [1] came out at 2.15, the “log2 fold change of degron read counts” value under setting [2] worked out at 1.87, the “log2 fold change of degron read counts” value under setting [3] is 0.118 and the “log2 fold change of degron read counts” value (compound: thalidomide) came to 1.77.

B11: 46L_47D_49P_50I_52G_53F_54K_55C_67L_, Q9UKT9 (peptide)
chain: LDCPICGFKCTQKGNLLRHIKL
For B11, the “log2 fold change of degron read counts” value runs as follows: under setting [1], 0.605; under setting [2], 0.0419; under setting [3], -0.53; (compound: thalidomide) 2.02.

B12: 46L_47E_49P_50I_52G_53F_54K_55C_67L_, Q9UKT9 (peptide)
chain: LECPICGFKCTQKGNLLRHIKL
For B12, the “log2 fold change of degron read counts” value is, setting by setting: under setting [1], 0.756; under setting [2], -0.257; under setting [3], 0.961; (compound: thalidomide) 3.26.

B13: 46L_47Q_49P_50I_52G_53F_54K_55C_67L_, Q9UKT9 (peptide)
chain: LQCPICGFKCTQKGNLLRHIKL
As for B13, the “log2 fold change of degron read counts” value amounted to 0.793 under setting [1], 2.43 under setting [2], 0.554 under setting [3] and 3.4 (compound: thalidomide).

B14: 46L_47H_49P_50I_52G_53F_54K_55C_67L_, Q9UKT9 (peptide)
chain: LHCPICGFKCTQKGNLLRHIKL
Regarding B14, the “log2 fold change of degron read counts” value under setting [1] came out at 2.19, the “log2 fold change of degron read counts” value under setting [2] turned out to be 2.18, the “log2 fold change of degron read counts” value under setting [3] was 1.15 and the “log2 fold change of degron read counts” value (compound: thalidomide) is 1.4.

B15: 46L_47R_49P_50I_52G_53F_54K_55C_67L_, Q9UKT9 (peptide)
chain: LRCPICGFKCTQKGNLLRHIKL
Turning to B15, the “log2 fold change of degron read counts” value reads like this: under setting [1], -0.023; under setting [2], -0.151; under setting [3], 0.993; (compound: thalidomide) 1.4.

B16: 46L_47V_49P_50I_52G_53F_54K_55C_67L_, Q9UKT9 (peptide)
chain: LVCPICGFKCTQKGNLLRHIKL
Regarding B16, the “log2 fold change of degron read counts” value turned out to be 0.655 under setting [1], 2.13 under setting [2], 0.489 under setting [3] and 2.78 (compound: thalidomide).

B17: 46F_47I_49P_50I_52G_53H_54Q_55F_67L_, Q9UKT9 (peptide)
chain: FICPICGHQFTQKGNLLRHIKL
Turning to B17, the “log2 fold change of degron read counts” value reads like this: under setting [1], -2.44; under setting [2], -2.12; under setting [3], -1.5; (compound: thalidomide) -1.12.

B18: 46F_47G_49D_50V_52G_53A_54M_55F_67L_, Q9UKT9 (peptide)
chain: FGCDVCGAMFTQKGNLLRHIKL
Regarding B18, the “log2 fold change of degron read counts” value under setting [1] worked out at 0.868, the “log2 fold change of degron read counts” value under setting [2] is -0.562, the “log2 fold change of degron read counts” value under setting [3] was -0.229 and the “log2 fold change of degron read counts” value (compound: thalidomide) was -1.8.

The values above are taken from the supplement of paper PMC12645437, “Orthogonal IMiD-Degron Pairs Induce Selective Protein Degradation in Cells” (ACS Chemical Biology, 2025).
